Screens deposited in PubChem by National Center for Advancing Translational Sciences (NCATS).
Rab9 prom act: activates the Rab9 promoter | AID 485297 | Huh7 Rab9 promoter-luciferase reporter, luminescence, 24 h | 2.8% of 320,000 active | Potency, µM (top dose mostly 9.22 µM), for inactives: top-dose activation, negative = inhibition, most hits filed as activators; further: % of control where 0% means no effect; nearly all actives have a fitted effect of over 60% in size
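Using Huh7 cells stably transfected with Rab9 promoter–luciferase, compounds were incubated 24 h at 37 °C, 5% CO2; luciferase luminescence was read 10 min after reagent addition.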
ELG1 DNA repair: ELG1-dependent DNA repair inhibition; HEK293T ELG1-luciferase reporter, luminescence, 16 h; DNA damage induced by 5-fluorouridine; Potency, µM (highest dose often 46.1 µM), without a hit: top-dose activity change, negative = inhibition, usual class: inhibitors; 2.3% of 330,000 active; AID 504467; further: on the % scale 0 is the no-effect control and ±100 the full control effect; nearly all actives have a fitted effect of over 55% in size
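Step one: seed 2,000 cells per well. Step two: pin-transfer compound or DMSO alongside 5-fluorouridine. Step three: incubate 16 hr, 37 °C, 5% CO2. Step four: add ONE-Glo, wait 30 min, read luminescence.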
ELG1 genotox: induces genotoxicity in HEK293T cells with luciferase-tagged ELG1; HEK293T ELG1-luciferase reporter, luminescence, 16 h; Potency, µM (doses to about 46 µM), without a hit: top-dose activity change, positive = activation, usual class: activators; 1.3% of 330,000 active; AID 504466; further: % of control where 0% means no effect; nearly all actives have a fitted effect of over 60% in size
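Step 1: seed 2,000 HEK293T ELG1-luciferase cells per well. Step 2: add compound or DMSO, incubate 16 hr at 37 °C. Step 3: ONE-Glo, 30 min at room temperature, read luminescence.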
FLuc counter: counter-screen for miR-21 project: firefly luciferase inhibitors or activators. P08659. purified FLuc, Km substrates, luminescence inhibition. Potency, µM (titrated, usually from 57.5 µM), without a hit: top-dose activity change, negative = inhibition, actives largely listed as inhibitors. 6.9% of 360,000 active;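 further: plate controls were vehicle for no effect and reference inhibitor for full effect; nearly all actives have a fitted effect of over 55% in size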
Target sequence (P08659 whole entry, looked up): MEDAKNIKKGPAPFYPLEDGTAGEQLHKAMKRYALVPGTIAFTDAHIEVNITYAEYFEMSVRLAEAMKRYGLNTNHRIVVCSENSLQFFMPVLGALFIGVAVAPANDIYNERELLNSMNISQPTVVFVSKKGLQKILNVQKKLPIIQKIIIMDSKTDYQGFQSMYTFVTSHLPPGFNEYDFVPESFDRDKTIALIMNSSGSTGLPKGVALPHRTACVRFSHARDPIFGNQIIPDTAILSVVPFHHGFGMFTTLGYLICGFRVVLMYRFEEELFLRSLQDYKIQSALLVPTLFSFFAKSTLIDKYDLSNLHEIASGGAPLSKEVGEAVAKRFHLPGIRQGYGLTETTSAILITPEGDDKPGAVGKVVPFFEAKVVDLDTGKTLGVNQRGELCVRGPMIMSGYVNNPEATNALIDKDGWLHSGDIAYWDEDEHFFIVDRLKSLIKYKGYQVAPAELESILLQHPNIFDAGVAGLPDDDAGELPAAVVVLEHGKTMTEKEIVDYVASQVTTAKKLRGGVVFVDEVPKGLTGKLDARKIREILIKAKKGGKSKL
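Biochemical qHTS of compounds, final roughly 60 µM downward over six points, against 10 nM purified firefly luciferase using Km concentrations of substrates (10 uM D-luciferin, 10 uM ATP) in Tris acetate pH 7.5 buffer; luminescence output.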
SMN2 splice up: enhancers of SMN2 splice variant expression; HEK293 SMN2-luciferase splicing reporter, luminescence, 30-36 h; Potency, µM (series often up to 46.1 µM), for inactives: at the top dose activity change, positive = activation, hits mostly activators; AID 1458; 2.8% of 210,000 active; further: % of control where 0% means no effect; nearly all actives have a fitted effect of over 55% in size
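HEK293 cells carry an SMN2 minigene-luciferase reporter in which exon 7 inclusion puts luciferase in frame. Cells were seeded at 2000 cells/well, attached for 10-12 hours, then exposed to compounds for 30-36 hours at 37C before ONE-Glo luminescence.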
NPC1 promoter act: activates the NPC1 promoter | AID 485313 | 2.4% of 320,000 active | Huh7 NPC1 promoter luciferase reporter, 24 h | Potency, µM (top dose mostly 9.22 µM), inactives show top-dose activation, actives largely listed as activators; further: % of control where 0% means no effect; nearly all actives have a fitted effect of over 60% in size
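In 1536-well qHTS, Huh7 cells harboring an NPC1 promoter–luciferase construct received compound for 24 h; activation was quantified by luminescence following luciferase reagent addition.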
An asterisk follows results filed as active; ? = inconclusive; . = no result given; [ ] = dose if it differs, or a comment. Rows were chosen to be rich in hits. Some 9.2% of all compounds tested hit in one or more screens of this group. The call rests on the fitted dose curve; in most records, active means well fitted curve in the direction sought with a large enough effect; inconclusive means small, poorly fitted or top-dose-only effect, or another doubt; inactive means no such curve, though single readings can be large; an effect the other way counts as inactive or inconclusive. Potency means the concentration at half of the fitted maximal effect.

SMILES	Rab9 prom act	ELG1 DNA repair	ELG1 genotox	FLuc counter	SMN2 splice up	NPC1 promoter act
Cc1nc(N)sc1-c1csc(Nc2cccc(O)c2)n1	4%	-27%	?	11µM*	.	3.5µM*
O=C(NCC1CC1(Cl)Cl)Nc1ccc(Cl)c(Cl)c1 (stereo not drawn)	?	?	-4%	17µM*	.	?
CCc1cccc(C)c1NC(=O)CCS(=O)(=O)c1ccc2c(c1)oc(=O)n2C	.	.	.	-7%	.	.
CCc1ccc(-c2nc(CSCC(=O)NCc3ccc(C)cc3)c(C)o2)cc1	.	.	.	19µM*	-37%	.
C=CCn1c(NCc2ccccc2O)nc2ccccc21	7%	?	6%	?	.	23%
CCOc1ccc(C(=O)O/N=C(\N)c2ccccn2)cc1OCC	2.5µM*	?	?	12µM*	.	1.3µM*
O=C(c1ccco1)N1CCN(C(=O)c2cc(-c3ccccn3)nc3ccc(Cl)cc23)CC1	-9%	10µM*	-12%	19µM*	-1%	-3%
Brc1ccccc1-c1nnc(COc2cccc3cccnc23)o1	-3%	?	15%	?	?	2%
COC(=O)c1c(C)[nH]c(C(=O)OCc2csc(CC(=O)Nc3ccccc3C)n2)c1C	.	8.2µM*	0%	.	.	.
COc1ccc(Nc2ncc3c(n2)CC(c2ccc(OC)cc2)CC3=O)cc1 (stereo not drawn)	-5%	13µM*	0%	-2%	-43%	3%
Cc1ccc(S(=O)(=O)Nc2ccc(Oc3cccnc3)nc2)cc1	-4%	-8%	-3%	2%	.	-1%
O=C(Nc1cccc(Cl)c1)c1ccc2c(=O)n3c(nc2c1)CCCCC3	0.89µM*	?	?	3.4µM*	?	1.6µM*
CCCc1nnc(SCc2cc(=O)c3c(C)cc(C)cc3[nH]2)n1C	.	.	.	-7%	.	.
Cc1cccc(C)c1NC(=O)CN1C(=O)CCSc2ccc(S(=O)(=O)N3CCCC3)cc21	-5%	2%	0%	0%	.	-3%
CCOC(=O)CNc1c(-c2ccc(O)cc2)nc2ccc(Cl)cn12	29%	?	?	15µM*	38%	20%
COc1ccc(/C=C2\CCc3c2nc2ccccc2c3C(=O)O)cc1OC	0.32µM*	?	4.1µM*	0.3µM*	.	0.4µM*
C=CCn1c(-c2ccccc2)nc2nc3ccccc3nc21	4%	3%	-5%	17µM*	4%	12%
COc1ccc(CNc2ccc3cc(S(=O)(=O)N4CCCCC4)ccc3n2)cc1	.	.	.	3%	.	.
COc1ccc(NC(=O)/C=C/c2cccc(Br)c2)cn1	?	?	-12%	13µM*	.	?
O=C1C2C3C=CC(C4CC34)C2C(=O)N1/N=C/c1ccc([N+](=O)[O-])s1 (stereo not drawn)	?	?	9%	-20%	16%	?
CCCCc1ccc(NC(=O)CC(C)C)cc1	?	?	?	19µM*	?	?
COc1ccc(C(=O)CCc2nc3ccccc3s2)cc1	0%	?	15%	19µM*	13%	15%
Cc1ccc(C)c(N2CCN(C(=O)C3CCN(c4nc(-c5ccc(C(C)C)cc5)no4)CC3)CC2)c1	.	.	.	12µM*	.	.
Cc1nc(N)sc1-c1csc(Nc2ccccn2)n1	1.6µM*	?	?	6.7µM*	8.9µM*	2.2µM*
CCCCOc1ncnc2c1[nH]c1ccc(OCC)cc12	-16%	-11%	-1%	-2%	-20%	-2%
SMILES	Rab9 prom act	ELG1 DNA repair	ELG1 genotox	FLuc counter	SMN2 splice up	NPC1 promoter act
Cc1noc(C)c1-c1ccc2ncnc(NCC3CCCCN3C)c2c1 (stereo not drawn)	-8%	?	?	8%	.	-3%
CCN(CC)c1ccc2cc(-c3nc(-c4cccs4)no3)c(=O)oc2c1	.	.	.	3.8µM*	.	.
Cc1sc2ncnc(Sc3ccccc3C(=O)Nc3ccc(Br)cc3)c2c1C	-2%	?	0%	-20%	.	4%
CCCc1ccc(/C=C2\C(=O)c3ccccc3C(O)=C2C(=O)OCC)cc1	2%	?	?	3.4µM*	10µM*	16%
O=C(COc1cccc2cccnc12)Nc1ccccc1	4µM*	?	11%	21µM*	?	?
CC1CCCCN1C(=O)c1cc(-c2ccc(Cl)c(Cl)c2)on1 (stereo not drawn)	2.5µM*	?	?	12µM*	?	4µM*
Cc1cc(S(=O)(=O)N(Cc2ccc(C(C)C)cc2)CC2CCCO2)ccc1-n1cnnn1 (stereo not drawn)	-10%	16µM*	-21%	4%	-50%	-5%
O=C(CN1C2CCCC1CC(NC(=O)C1CCCCC1)C2)NCc1ccc(F)cc1 (stereo not drawn)	-11%	12µM*	-7%	0%	.	-19%
CC1=C(C(=O)NCc2ccc(Cl)cc2)C2(CCCCCC2)OC1=O	.	.	.	-4%	.	.
CC(=O)C=NCC(=O)O	.	.	.	.	-15%[9.22 µM]	.
Cc1ccc(SCN2CCCCC2)cc1 (tested in a mixture with another compound)	.	.	.	.	-6%[9.22 µM]	.
CCOc1cc(N2CCOCC2)c(OCC)cc1NC(=O)[C@H](C)N1C(=O)C2CC=CCC2C1=O (stereo partly drawn)	-2%	2%	3%	1%	-1%	-9%
C[C@H](CO)N1C[C@H](C)[C@@H](CN(C)C(=O)Nc2ccccc2)Oc2ccc(NC(=O)Cc3ccccc3)cc2C1=O	.	5%	5%	.	.	.
C=CC[C@@H](CC(=O)N(CCO)Cc1ccccc1)C(=O)N[C@@H](COC(=O)[C@@H](CC=C)Cc1ccc(F)cc1)Cc1c[nH]c2ccccc12	.	18µM*	-15%	.	.	.
COc1cc(NC2c3ccccc3C(=O)N2c2cc(C)ccn2)cc(OC)c1OC (stereo not drawn)	9%	?	?	-3%	-3%	0%
COc1ccc(OC)c(C(=O)N(C)C2CCCN(Cc3ccccc3F)C2)c1 (stereo not drawn)	-2%	-6%	-3%	1%	.	1%
O=C(c1cccc(S(=O)(=O)N2CCc3ccccc3C2)c1)N1CCN(c2ccc(O)cc2)CC1	2%	?	-5%	-11%	-37%	2%
O=C(Nc1cccc(Cl)c1Cl)c1cc(S(=O)(=O)N2CCCc3ccccc32)ccc1F	.	.	.	-5%	.	.
CC(=O)Nc1ccc(C)c([N+](=O)[O-])c1	-7%	-1%	3%	-2%	.	-6%
CCc1ccc(C(=O)CN2CCSC2=N)cc1	0.71µM*	?	?	3µM*	?	1.6µM*
Fc1ccc(NCc2cn3ccccc3n2)cc1	4µM*	?	-3%	15µM*	?	3.2µM*
